# Test results published in ChEMBL document CHEMBL3988442, “University of Dundee, Small-Polar-MMV Screening Library” (2021).
# For some assays here: Entries with a potency or affinity are not part of this list.
# Tests used:
# Set-up in all cases: scale not given: direction of the effect not stated beside the values
# [1] = molecular target: Protein translocase subunit SecA (Escherichia coli (strain K12)) (UniProt P10408); test: Assay to Identify E. coli SecA ATPase Inhibitors; assay type: functional; settings: 30 µM
# Chain of Protein translocase subunit SecA (Escherichia coli (strain K12)) (P10408 whole entry): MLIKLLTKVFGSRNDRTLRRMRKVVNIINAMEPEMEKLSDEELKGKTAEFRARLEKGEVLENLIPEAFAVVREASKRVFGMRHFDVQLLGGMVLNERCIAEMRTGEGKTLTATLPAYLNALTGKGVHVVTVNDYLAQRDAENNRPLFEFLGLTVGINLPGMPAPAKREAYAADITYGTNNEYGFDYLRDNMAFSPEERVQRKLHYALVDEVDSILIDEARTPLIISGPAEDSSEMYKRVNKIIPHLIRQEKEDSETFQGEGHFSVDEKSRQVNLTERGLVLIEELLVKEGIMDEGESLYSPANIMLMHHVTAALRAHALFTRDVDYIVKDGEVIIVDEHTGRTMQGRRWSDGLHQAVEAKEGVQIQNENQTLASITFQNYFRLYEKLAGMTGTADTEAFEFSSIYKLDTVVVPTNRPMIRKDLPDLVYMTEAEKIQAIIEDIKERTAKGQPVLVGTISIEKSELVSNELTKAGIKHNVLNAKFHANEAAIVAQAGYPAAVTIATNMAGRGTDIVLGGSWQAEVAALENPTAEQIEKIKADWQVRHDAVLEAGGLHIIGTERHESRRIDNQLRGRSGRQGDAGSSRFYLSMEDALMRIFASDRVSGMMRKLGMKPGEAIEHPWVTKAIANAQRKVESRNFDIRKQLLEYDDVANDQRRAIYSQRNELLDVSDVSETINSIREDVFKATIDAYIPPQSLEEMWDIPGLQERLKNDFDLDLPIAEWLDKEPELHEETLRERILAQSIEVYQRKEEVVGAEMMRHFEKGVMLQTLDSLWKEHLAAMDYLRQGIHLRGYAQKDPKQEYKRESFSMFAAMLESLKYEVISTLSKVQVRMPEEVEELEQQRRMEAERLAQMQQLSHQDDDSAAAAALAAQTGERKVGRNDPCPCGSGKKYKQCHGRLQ
# [2] = molecular target: T1, Ubiquitin-activating enzyme e1, putative (Leishmania donovani (strain BPK282A1)) (UniProt E9BSI1); test: Leishmania donovani Ubiquitin Activating Enzyme (LdE1); assay type: functional; settings: 30 µM
# T1 sequence (whole entry): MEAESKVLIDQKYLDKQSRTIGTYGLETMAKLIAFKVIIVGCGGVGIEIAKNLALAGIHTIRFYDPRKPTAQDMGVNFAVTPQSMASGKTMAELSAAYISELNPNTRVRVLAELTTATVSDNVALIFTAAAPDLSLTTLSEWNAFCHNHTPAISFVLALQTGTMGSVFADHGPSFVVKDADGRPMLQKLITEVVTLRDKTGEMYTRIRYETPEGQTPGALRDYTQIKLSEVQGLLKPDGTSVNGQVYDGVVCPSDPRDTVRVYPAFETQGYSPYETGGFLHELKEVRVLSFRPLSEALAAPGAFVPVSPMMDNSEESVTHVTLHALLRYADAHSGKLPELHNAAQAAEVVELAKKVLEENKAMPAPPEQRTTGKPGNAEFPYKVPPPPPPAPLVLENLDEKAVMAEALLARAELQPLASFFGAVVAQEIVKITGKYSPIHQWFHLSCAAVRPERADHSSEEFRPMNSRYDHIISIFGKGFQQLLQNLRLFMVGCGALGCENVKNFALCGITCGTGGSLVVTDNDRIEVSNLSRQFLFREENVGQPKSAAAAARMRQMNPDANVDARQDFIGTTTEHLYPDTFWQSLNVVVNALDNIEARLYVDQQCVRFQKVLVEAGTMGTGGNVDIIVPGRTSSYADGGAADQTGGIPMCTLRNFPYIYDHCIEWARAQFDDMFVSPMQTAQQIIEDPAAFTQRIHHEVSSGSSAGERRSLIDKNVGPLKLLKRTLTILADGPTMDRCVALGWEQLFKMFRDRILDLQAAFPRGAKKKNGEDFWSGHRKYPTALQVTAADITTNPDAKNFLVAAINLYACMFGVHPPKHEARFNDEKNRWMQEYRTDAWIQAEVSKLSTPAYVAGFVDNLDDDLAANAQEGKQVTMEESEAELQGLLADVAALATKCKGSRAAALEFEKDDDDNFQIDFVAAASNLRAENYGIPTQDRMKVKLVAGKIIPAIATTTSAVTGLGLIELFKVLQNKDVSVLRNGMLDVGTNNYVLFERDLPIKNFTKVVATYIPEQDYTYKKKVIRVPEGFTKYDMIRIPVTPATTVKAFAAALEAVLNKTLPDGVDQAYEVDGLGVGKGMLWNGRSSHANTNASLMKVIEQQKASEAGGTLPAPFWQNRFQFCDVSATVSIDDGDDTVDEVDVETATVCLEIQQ
# [3] = molecular target: AMP-activated protein kinase, AMPK (Homo sapiens) (UniProt P54646+O43741+P54619+Q9UGJ0+Q9Y478+Q13131+Q9UGI9); test: AMP-dependent Kinase enzyme assay. An in vitro enzyme assay that detects ADP turnover that is directly proportional to AMPK activity. This uses naive AMPK that is activated during the assay with MK-8722; assay type: functional; settings: 30 µM
# [4] = molecular target: Sialic acid-binding Ig-like lectin 9 (Homo sapiens) (UniProt Q9Y336); test: Hs-Siglec9 ALPHAscreen SOP 20170721; settings: 10 µM
# Chain of Sialic acid-binding Ig-like lectin 9 (Homo sapiens) (Q9Y336 whole entry): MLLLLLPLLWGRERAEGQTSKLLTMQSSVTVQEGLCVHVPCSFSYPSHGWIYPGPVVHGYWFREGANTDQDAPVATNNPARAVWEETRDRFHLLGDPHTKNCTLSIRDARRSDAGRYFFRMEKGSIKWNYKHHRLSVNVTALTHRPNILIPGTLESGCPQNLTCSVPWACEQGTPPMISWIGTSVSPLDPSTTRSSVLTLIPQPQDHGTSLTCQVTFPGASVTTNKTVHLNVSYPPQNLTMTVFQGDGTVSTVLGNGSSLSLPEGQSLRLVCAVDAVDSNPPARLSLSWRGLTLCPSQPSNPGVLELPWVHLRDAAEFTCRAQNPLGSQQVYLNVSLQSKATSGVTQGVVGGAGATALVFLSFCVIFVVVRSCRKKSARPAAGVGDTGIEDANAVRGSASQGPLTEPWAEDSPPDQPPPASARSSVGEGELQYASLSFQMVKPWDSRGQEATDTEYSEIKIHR
# Trypanosoma cruzi = test: Trypanosoma cruzi phosphomannomutase and mannose-1-phosphate guanylyltransferase assay; assay type: functional; settings: 10 µM
# [5] = molecular target: T2, Arginase-2, mitochondrial (Homo sapiens) (UniProt P78540); test: in vitro enzyme assay to detect the production of urea directly proportional to the activity of Arginase II; assay type: functional; settings: 33.3 µM; further: in the data most compounds retested in dose-response had high values
# T2 sequence (whole entry): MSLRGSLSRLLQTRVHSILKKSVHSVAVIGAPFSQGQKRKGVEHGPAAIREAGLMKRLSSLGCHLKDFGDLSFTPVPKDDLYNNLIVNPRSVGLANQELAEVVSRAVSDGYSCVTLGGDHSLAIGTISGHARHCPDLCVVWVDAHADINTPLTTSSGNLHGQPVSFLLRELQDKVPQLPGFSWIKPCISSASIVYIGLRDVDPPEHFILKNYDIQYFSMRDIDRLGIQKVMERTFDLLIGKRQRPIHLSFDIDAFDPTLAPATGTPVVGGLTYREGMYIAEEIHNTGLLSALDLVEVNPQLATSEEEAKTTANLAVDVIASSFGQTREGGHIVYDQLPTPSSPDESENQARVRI
# [6] = molecular target: T3, Proteasome subunit beta (Trypanosoma cruzi) (UniProt O96673); test: Trypanosoma cruzi proteasome chymotrypsin-like activity (TcProtChymo) assay.; further: in the data most compounds retested in dose-response had high values; assay type: functional; settings: 9.37 µM
# T3 sequence (whole entry): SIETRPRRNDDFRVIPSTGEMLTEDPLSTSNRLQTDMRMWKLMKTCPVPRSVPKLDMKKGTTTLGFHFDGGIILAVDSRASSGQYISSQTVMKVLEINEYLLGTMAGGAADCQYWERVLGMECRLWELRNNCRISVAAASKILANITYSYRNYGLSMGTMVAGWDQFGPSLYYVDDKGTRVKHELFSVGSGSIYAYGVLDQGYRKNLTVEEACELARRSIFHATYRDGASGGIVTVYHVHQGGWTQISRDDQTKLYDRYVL
# Homo sapiens = species: Homo sapiens; test: To identify inhibition of the IFN signalling (Jak-Stat) pathway via expression of an eGFP reporter gene under the control of an IFN-stimulated response element (ISRE) containing MxA promoter.; assay type: functional; settings: 30 µM
# [7] = molecular target: T4, Tyrosyl-tRNA synthetase, putative (Trypanosoma cruzi (strain CL Brener)) (UniProt Q4DSP6); test: Trypanosoma cruzi tyrosyl tRNA synthetase (TcYRS) _High Tyrosine SOP; assay type: functional; settings: 30 µM; further: in the data most compounds retested in dose-response had high values
# T4 sequence (whole entry): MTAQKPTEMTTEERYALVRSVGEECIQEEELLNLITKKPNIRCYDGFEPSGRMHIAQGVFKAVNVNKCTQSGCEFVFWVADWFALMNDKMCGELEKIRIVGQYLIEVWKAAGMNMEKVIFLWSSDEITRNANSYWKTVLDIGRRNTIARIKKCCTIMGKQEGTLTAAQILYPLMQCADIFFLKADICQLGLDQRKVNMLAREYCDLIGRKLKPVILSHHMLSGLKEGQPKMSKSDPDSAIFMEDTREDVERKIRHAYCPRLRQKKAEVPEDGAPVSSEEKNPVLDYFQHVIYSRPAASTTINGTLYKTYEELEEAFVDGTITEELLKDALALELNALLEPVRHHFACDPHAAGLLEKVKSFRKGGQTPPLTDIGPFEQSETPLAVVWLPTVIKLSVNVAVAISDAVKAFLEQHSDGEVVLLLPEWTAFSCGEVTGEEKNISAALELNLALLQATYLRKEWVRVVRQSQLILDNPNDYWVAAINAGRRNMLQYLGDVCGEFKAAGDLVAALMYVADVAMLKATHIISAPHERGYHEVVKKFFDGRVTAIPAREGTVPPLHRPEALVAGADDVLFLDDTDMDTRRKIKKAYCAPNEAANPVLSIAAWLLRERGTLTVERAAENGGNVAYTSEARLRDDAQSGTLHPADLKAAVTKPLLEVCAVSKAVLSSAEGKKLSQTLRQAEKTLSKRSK
# [8] = molecular target: T4, Tyrosyl-tRNA synthetase, putative (Trypanosoma cruzi (strain CL Brener)); test: Trypanosoma cruzi tyrosyl tRNA synthetase (TcYRS) SOP; assay type: functional; settings: 30 µM
# [9] = molecular target: Chromo domain-containing protein 1 (Saccharomyces cerevisiae (strain ATCC 204508 / S288c) (Baker's yeast)) (UniProt P32657); test: ScCHD-1 Enzyme Inhibition Assay; assay type: functional; settings: 30 µM; further: in the data most compounds retested in dose-response had high values
# Chain of Chromo domain-containing protein 1 (Saccharomyces cerevisiae (strain ATCC 204508 / S288c) (Baker's yeast)) (P32657 whole entry, the tested form may be a part): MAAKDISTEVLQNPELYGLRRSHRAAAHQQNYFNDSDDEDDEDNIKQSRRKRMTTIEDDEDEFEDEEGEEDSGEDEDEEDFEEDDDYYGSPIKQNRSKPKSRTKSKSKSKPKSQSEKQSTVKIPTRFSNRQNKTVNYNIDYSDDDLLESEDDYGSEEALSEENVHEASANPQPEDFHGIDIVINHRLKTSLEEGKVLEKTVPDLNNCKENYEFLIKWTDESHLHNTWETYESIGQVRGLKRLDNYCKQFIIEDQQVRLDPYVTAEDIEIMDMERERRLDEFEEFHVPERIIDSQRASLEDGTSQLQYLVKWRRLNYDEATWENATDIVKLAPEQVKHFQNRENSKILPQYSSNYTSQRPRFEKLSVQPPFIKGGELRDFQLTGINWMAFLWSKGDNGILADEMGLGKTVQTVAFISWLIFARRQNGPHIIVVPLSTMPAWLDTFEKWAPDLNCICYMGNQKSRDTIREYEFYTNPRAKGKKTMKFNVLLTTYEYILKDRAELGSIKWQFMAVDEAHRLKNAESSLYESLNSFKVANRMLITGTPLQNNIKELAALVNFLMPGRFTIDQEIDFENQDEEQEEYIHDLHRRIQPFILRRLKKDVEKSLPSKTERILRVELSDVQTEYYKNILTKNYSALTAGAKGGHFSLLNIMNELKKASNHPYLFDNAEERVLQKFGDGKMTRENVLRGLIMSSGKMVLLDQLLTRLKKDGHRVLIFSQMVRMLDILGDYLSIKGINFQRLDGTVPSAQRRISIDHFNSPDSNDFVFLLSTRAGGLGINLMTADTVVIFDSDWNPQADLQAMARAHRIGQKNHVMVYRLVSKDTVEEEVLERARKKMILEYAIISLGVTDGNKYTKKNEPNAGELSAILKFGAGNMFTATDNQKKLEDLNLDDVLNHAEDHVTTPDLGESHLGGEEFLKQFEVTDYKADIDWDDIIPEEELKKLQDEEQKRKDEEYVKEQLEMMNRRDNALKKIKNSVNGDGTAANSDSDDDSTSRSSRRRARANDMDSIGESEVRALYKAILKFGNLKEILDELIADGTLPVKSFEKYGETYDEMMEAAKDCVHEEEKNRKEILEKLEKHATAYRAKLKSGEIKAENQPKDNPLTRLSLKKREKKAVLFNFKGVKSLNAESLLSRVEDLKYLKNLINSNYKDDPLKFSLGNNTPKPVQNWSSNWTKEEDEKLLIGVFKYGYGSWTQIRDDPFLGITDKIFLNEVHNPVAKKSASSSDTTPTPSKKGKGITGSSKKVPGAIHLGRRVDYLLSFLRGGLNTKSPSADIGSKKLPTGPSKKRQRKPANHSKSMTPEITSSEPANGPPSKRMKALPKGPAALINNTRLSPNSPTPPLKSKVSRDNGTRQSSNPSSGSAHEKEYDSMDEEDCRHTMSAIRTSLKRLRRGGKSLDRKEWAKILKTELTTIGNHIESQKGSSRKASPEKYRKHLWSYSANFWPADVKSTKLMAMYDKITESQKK
SMILES,Percent Effect [1] [%],Percent Effect [2] [%],Percent Effect [3] [%],Percent Effect [4] [%],Percent Effect (Trypanosoma cruzi) [%],Percent Effect [5] [%],Percent Effect [6] [%],Percent Effect (Homo sapiens) [%],Percent Effect [7] [%],Percent Effect [8] [%],Percent Effect [9] [%]
COC(C(=O)N1CCN(c2cccc(Cl)c2)C(=O)C1)c1ccccc1 (stereo unspecified),-1.02,0,0.72,1,-2.7,3.33,14.7,0.627,3.7,9.76,-4.32
Cc1ncccc1NC(=O)[C@H]1C[C@@H]2CCN(Cc3nccs3)C[C@@H]2O1,0.0943,10.8,6.53,-5.38,0.293,2.23,24.4,1.37,7.57,17.9,-3.63
CN1CCN(CCCNC(=O)c2cc(Cl)c3c(c2)OCO3)CC1,0.405,9.72,-11.6,9.36,3.6,10.6,27,-22.6,3.16,15.4,-2.83
O=C(NCCN1CCCCC1)c1nc(-c2ccc3cc[nH]c3c2)no1,-1.02,25.3,-7.25,3.61,4.71,-4.75,20.5,-13.4,4.23,12.8,-6.27
Cc1nc(-c2ccccc2)sc1C(=O)NCCNc1ncccn1,-4.03,-2.63,-5.12,-0.445,-7.94,4.32,3.98,8.09,6.4,11.1,5.7
CCn1c(CN2CCN(CC(N)=O)CC2)nc2c(F)cccc21,-3.22,5.26,7.34,6.21,8.84,-2.3,1.34,-11.4,7.35,9.76,-5.52
Cc1nn(C)c(C)c1C1CCCN1C(=O)c1ccc(NC2CC2)nc1 (stereo unspecified),-1.33,16.2,-3.14,10.9,0.464,-4.25,5.92,22.6,7.92,18.3,-2.71
O=C([C@H]1CCCO1)N1CCCC2(CCN(Cc3ccncc3)C2=O)C1 (stereo partly specified),-1.19,10.4,3.88,-8.92,-7.79,7.1,11.3,31.4,3.17,6.41,-8.64
Cn1nc(C2CCCN(C(=O)CO)C2)cc1O (stereo unspecified),-4.16,-6.76,-113,-1.22,-3.75,-0.232,1.4,-6.44,-6.45,-9.09,-2.64
COC1CCN(C(=O)c2c(Cl)c3ccccc3n2C)CC1,-5.47,5.33,0.805,8.11,3.41,5.21,16.2,-7.49,3.83,11.1,-5
CCN(C)c1ncnc2c1CCN(C(=O)N1CCCC1)CC2,1.86,10.7,-0.0235,0.87,-8.88,-54.7,17.6,-9.36,4.17,15,-5.04
Cn1cccc1C(=O)N1CC[C@H]2C[C@@H](c3ccncn3)O[C@@H]2C1,-5.79,13.5,3.37,-2.88,-0.684,6.69,14.6,2.31,4.32,5.13,-0.0971
O=C1[C@H]2CN(Cc3nccs3)C[C@H]2CN1c1ccsc1,-6.53,0,8.27,-7.06,-2.25,0.319,12.4,-3.04,-1.08,2.56,-0.738
O=C(NCc1ccccc1F)N1CCC(C2OCCO2)CC1,-3.95,7.89,-0.484,-1.41,-5.94,-5.92,7.19,-6.9,4.25,7.79,-3.04
Clc1ccccc1CN1CCc2nc(C3CCCCN3)ncc2C1 (stereo unspecified),-3.32,-8,4.19,5.09,8.46,-1.17,5.55,-13.2,5.32,3.85,-2.09
Cc1cc(CN2CCN(C(=O)C(C)C)[C@@H]3CS(=O)(=O)C[C@@H]32)ccc1F,-4.05,6.94,-6.22,-3.08,-0.486,5.3,14.7,-3.72,7.37,12.8,-2.86
